Data: PubChem BioAssay AID1851 (National Center for Advancing Translational Sciences (NCATS), 2009)
Hit rate of the full screen: of about 16,000 compounds, about 5,100 (32%) were called active. Inconclusive results (about 25%) are left out. Calls come from the whole dose curve; as a rule, active = well fitted curve in the direction sought with a large enough effect; inconclusive = small, poorly fitted or top-dose-only effect, or effect the other way; inactive = no such curve, though single readings can be large or run the other way. Some of the results follow.
% is set by controls: 0 for no effect and ±100 for the full control effect.

What follows are molecules tested against Cytochrome P450 3A4 (Homo sapiens) (UniProt P08684) (assay: Cytochrome panel assay with activity outcomes). Conditions: recombinant CYP, pro-luciferin dealkylation, luminescence, p450-cyp3a4; series mostly up to 57.1 µM; activity, negative = inhibition: at the top concentration.
Cytochrome P450 3A4 (Homo sapiens), sequence (P08684 whole entry, looked up): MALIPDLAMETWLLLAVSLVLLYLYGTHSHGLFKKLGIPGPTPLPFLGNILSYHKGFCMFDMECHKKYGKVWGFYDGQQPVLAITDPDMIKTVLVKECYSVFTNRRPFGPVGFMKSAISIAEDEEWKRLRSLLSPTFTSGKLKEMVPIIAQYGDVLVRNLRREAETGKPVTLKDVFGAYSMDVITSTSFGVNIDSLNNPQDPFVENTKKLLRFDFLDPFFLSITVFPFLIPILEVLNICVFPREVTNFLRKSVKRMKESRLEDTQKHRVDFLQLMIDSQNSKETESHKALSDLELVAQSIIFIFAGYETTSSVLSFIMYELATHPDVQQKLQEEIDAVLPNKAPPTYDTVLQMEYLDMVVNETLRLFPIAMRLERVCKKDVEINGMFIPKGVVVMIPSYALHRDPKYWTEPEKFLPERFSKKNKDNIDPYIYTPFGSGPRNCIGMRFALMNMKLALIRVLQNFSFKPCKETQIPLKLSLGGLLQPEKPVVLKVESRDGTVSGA
With `CC(=O)Nc1ccc(C2=NN(CC#N)C(=O)SC2)cc1` the “activity, negative = inhibition” value was -15.6% (inactive).
`CC(C)(C)Cn1nc(-c2ccc(Cl)cc2)c2c(N)ncnc21` was tested, and the “activity, negative = inhibition” value was -26.6% (inactive).
`C/C(CC(=O)Nc1cc(Cl)ccc1Cl)=N\NC(N)=S` was tested, and the AC50 was 14.1 µM (active).
With `Cc1ccccc1NC1=NC(=S)N(c2ccccc2)C12CCOC(C)(C)C2` (configuration not stated) the AC50 was 10 µM (active).
For `CN(C)c1ncnc2ccc(-c3cccc(C#N)c3)cc12`, the AC50 was 12.6 µM (active).
For `O=C(Nc1cccnc1)C1COc2ccccc2O1` (configuration not stated), the “activity, negative = inhibition” value was -22.7% (inactive).
For `COc1ccc(-c2nsc3c(N4CCCCC4)ncnc23)cc1`, the “activity, negative = inhibition” value was 8.86% (inactive).
For `Cc1cc(C(=O)OCC(=O)NCCCN2CCCC2=O)c2ccccc2n1`, the activity, negative = inhibition was -5.65% [at 2.29 µM] (inactive).
With `N#Cc1c(NC(=O)CCC(=O)O)ccc2ccccc12` the activity, negative = inhibition was -1.16% [at 11.4 µM] (inactive).
For `O=C(O)/C(=C\c1ccccc1)c1ccccc1`, the activity, negative = inhibition was -6.04% [at 11.4 µM] (inactive).
`O=C(Nc1cccc(OC(=O)c2ccco2)c1)c1ccco1` was tested, and the activity, negative = inhibition was 3.14% [at 11.4 µM] (inactive).
For `O=C(Oc1oc(-c2ccco2)nc1C=Nc1ccc(Cl)cc1)c1ccco1`, the “activity, negative = inhibition” value was 0.287% (inactive).
For `CCOc1ccc(/C(O)=C2\C(=O)C(=O)N(CCOCCO)C2c2ccccc2OC)cc1` (configuration not stated), the “activity, negative = inhibition” value was -10.2% (inactive).
For `O=C(Nc1cc(C(=O)Nc2ccc(S(=O)(=O)O)cc2S(=O)(=O)O)cc(C(=O)Nc2ccc(S(=O)(=O)O)cc2S(=O)(=O)O)c1)Nc1cc(C(=O)Nc2ccc(S(=O)(=O)O)cc2S(=O)(=O)O)cc(C(=O)Nc2ccc(S(=O)(=O)O)cc2S(=O)(=O)O)c1`, the “activity, negative = inhibition” value was -3.85% (inactive).
`C=CCN=C(NC#N)SCc1ccccc1` was tested, and the activity, negative = inhibition was -3.62% [at 2.29 µM] (inactive).
For `c1cc(NNc2cccc(-c3nn[nH]n3)c2)cc(-c2nn[nH]n2)c1`, the activity, negative = inhibition was -11.1% [at 11.4 µM] (inactive).
`O=C(Nc1cccc(C(F)(F)F)c1)C1CCCN1S(=O)(=O)c1cccc2cccnc12` (configuration not stated) was tested, and the AC50 was 11.2 µM (active).
For `COc1cccc(Nc2ncc3nc(-c4cccs4)c(=O)n(Cc4cccs4)c3n2)c1`, the “activity, negative = inhibition” value was -24% (inactive).
In the case of `Cn1c(=S)c2[nH]c(SCCN3CCCC3)nc2n(C)c1=O`, the activity, negative = inhibition is reported as -16% [at 11.4 µM] (inactive).
With `CC1(C)OC(=O)N(Cc2ccco2)C1(C)O` (configuration not stated) the “activity, negative = inhibition” value was -11.6% (inactive).
`CCOC(=O)CN1N=C(/C=C/c2ccc(C)cc2)CCC1=O` was tested, and the “activity, negative = inhibition” value was 19.5% (inactive).
For `Cc1cccc(Cn2ncc(Cl)c(Cl)c2=O)c1`, the AC50 was 14.1 µM (active).
`N[C@@H](Cn1cc(F)c(=O)[nH]c1=O)C(=O)O` was tested, and the “activity, negative = inhibition” value was -26.2% (inactive).
`CS(=O)(=O)Nc1cccc(-c2nc(NCc3cccs3)c3ccccc3n2)c1` was tested, and the AC50 was 3.16 µM (active).
`COc1ccc(-n2nc(C(=O)NCC(=O)Nc3ccccn3)c3ccccc3c2=O)cc1` was tested, and the AC50 was 3.55 µM (active).
For `COc1ccc2c3c(ccc2c1)N[C@H](C(=O)O)CC3`, the activity, negative = inhibition was -10.2% [at 11.4 µM] (inactive).
With `Cc1cc(SCC(=O)c2ccccc2)nc(SCC(=O)c2ccccc2)n1` the AC50 was 2.82 µM (active).
With `CCOc1c2ccc(C(=O)NCCCCc3ccccc3)cc2nn1CC` the activity, negative = inhibition was 18.3% [at 2.29 µM] (inactive).
`CN(C)CCNCCN` was tested, and the activity, negative = inhibition was -3.91% [at 11.4 µM] (inactive).
In the case of `CC12CCC(C(=O)Nc3cccc4ccccc34)(C1Br)C2(C)C` (configuration not stated), the AC50 is reported as 11.2 µM (active).
With `O=c1c(-c2ccc(F)cc2)nc2cnc(N3CCOCC3)nc2n1C1CC1` the “activity, negative = inhibition” value was -8.23% (inactive).
`CCN1C(=O)[C@H]2[C@H]3[C@H](O)[C@H](O)C/C(=N/OCC(C)C)[C@@H]3CC[C@@H]2C1=O` was tested, and the activity, negative = inhibition was -6.7% [at 11.4 µM] (inactive).
For `CCCSc1nc(NCc2ccco2)c2c3c(sc2n1)COC(C)(C)C3`, the AC50 was 15.8 µM (active).
With `CCN(CCCNC(=O)C1CCN(S(=O)(=O)CC)CC1)c1cccc(C)c1` the AC50 was 11.2 µM (active).
With `O=C(O)[C@@H](S)[C@H](S)C(=O)O` the “activity, negative = inhibition” value was -14.7% [at 11.4 µM] (inactive).
With `COC(=O)c1ccccc1NC(=O)C1CCN(C(=O)c2ccc(OC)cc2)CC1` the AC50 was 6.31 µM (active).
In the case of `O=C(O)CSc1cc(-c2ccccc2)nc2ccccc12`, the activity, negative = inhibition is reported as -1.98% [at 11.4 µM] (inactive).
For `Cc1cc(C)cc(OCC(=O)Nc2ccc3c4c(cccc24)CC3)c1`, the “activity, negative = inhibition” value was -27% (inactive).
With `CN1CCCC1CCNC1C2CC3CC(C2)CC1C3` (configuration not stated) the activity, negative = inhibition was -0.75% [at 2.29 µM] (inactive).
With `CCOc1ccc(OCC)c(-c2c(=O)n(OCc3ccccc3C(=O)OC)c3ccccc3[n+]2[O-])c1` the AC50 was 14.1 µM (active).
`CCn1cc(-c2nnnn2-c2ccc(Cl)cc2)c(=O)c2ccccc21` was tested, and the AC50 was 12.6 µM (active).
`Cc1[nH]nc(-c2ccc(OCc3cnn(-c4ccccc4)c3)cc2O)c1Oc1ccc(F)cc1` was tested, and the AC50 was 14.1 µM (active).
For `Nc1nc(CSc2nnnn2-c2ccc(Cl)cc2)nc(N2CCOCC2)n1`, the AC50 was 3.98 µM (active).
`CC(C)(C)N(NC(=O)Nc1ccc(Cl)c(Cl)c1)C(=O)c1ccccc1` was tested, and the AC50 was 14.1 µM (active).
With `CCCSc1nc(C)cc(C)c1S(=O)(=O)c1ccccc1C` the AC50 was “inactive”.
For `COCCNC(=O)COc1ccc(Oc2ccccc2)cc1`, the “activity, negative = inhibition” value was -13.2% (inactive).
`CN(C)Cc1cc(C(C)(C)C)ccc1-c1ccc(C(C)(C)C)cc1CN(C)C` was tested, and the activity, negative = inhibition was 5.04% [at 11.4 µM] (inactive).
`O=C(O)C12CC3(C(=O)O)CC(C(=O)O)(CC(C(=O)O)(C1)C3=O)C2=O` was tested, and the activity, negative = inhibition was -8.55% [at 11.4 µM] (inactive).
With `Cc1ccc(-c2[nH]n3c(=O)c4c(nc3c2C)CCCC4)cc1` the AC50 was 8.91 µM (active).
In the case of `O=[N+]([O-])c1cc(Cc2cc([N+](=O)[O-])c3cccnc3c2O)c(O)c2ncccc12`, the activity, negative = inhibition is reported as -19.6% [at 11.4 µM] (inactive).
In the case of `CCCC(=O)Nc1cccc(Oc2nc(C)cc(C)c2C#N)c1`, the AC50 is reported as 14.1 µM (active).
For `CCOC(=O)C1=C2SCC(=O)N2C(N)=C(C#N)C1`, the “activity, negative = inhibition” value was -0.332% (inactive).
With `NNC(=O)[C@@H](O)[C@H](O)[C@H](O)CO` the activity, negative = inhibition was 0.183% [at 11.4 µM] (inactive).
With `Cc1cccc(CNc2ncnc3ccc(-c4ccc(C(=O)N(C)C)cc4)cc23)c1` the AC50 was 2 µM (active).
With `O=c1c2ccccc2ncn1CCCSc1ccccc1` the “activity, negative = inhibition” value was -8.34% (inactive).
With `CCCCSc1nnc(-c2cc3c(C(F)(F)F)nn(C)c3s2)n1C` the “activity, negative = inhibition” value was -20.2% (inactive).
`CC(=O)N1CCc2cc(S(=O)(=O)CCC(=O)Nc3c(C)n(C)n(-c4ccccc4)c3=O)ccc21` was tested, and the “activity, negative = inhibition” value was -22.1% (inactive).
With `COc1ccc(CNc2ncncc2-c2ccc(N(C)C)cc2)c(OC)c1` the AC50 was 0.2 µM (active).
In the case of `CN(Cc1ccco1)c1ncnc2ccc(-c3ccccc3C(F)(F)F)cc12`, the AC50 is reported as 15.8 µM (active).
`Cc1cc(N2CCOCC2)nc(SCc2ccc(Cl)cc2Cl)n1` was tested, and the AC50 was 2.24 µM (active).
In the case of `CC(C)(CO)Cc1cc(C(C)(C)C)c(O)c(C(C)(C)C)c1`, the AC50 is reported as 2.51 µM (active).
`O=C(O)c1cccc(CN2CCCCC2)c1` was tested, and the activity, negative = inhibition was -0.758% [at 11.4 µM] (inactive).
For `CC(C)CN1CCC2(CC1)CCN(C(=O)c1cc(C(F)(F)F)cc(C(F)(F)F)c1)CC2`, the “activity, negative = inhibition” value was 24.6% (inactive).
In the case of `COc1ccc(CNCCC(c2ccc(OC(C)C)cc2)C(C)C)cc1OC` (configuration not stated), the AC50 is reported as 1.41 µM (active).
`Clc1ccccc1-c1nc(-n2ccnc2)c2ccccc2n1` was tested, and the AC50 was 0.501 µM (active).
In the case of `Cn1ncc(Cl)c1C(=O)Nc1cccnc1`, the “activity, negative = inhibition” value is reported as -16% (inactive).
With `CCOc1cc(CNc2ccc(OC)cc2)cc(Br)c1OCC(=O)NC(C)(C)C` the AC50 was 15.8 µM (active).
For `O=C(O)C[C@H](NC(=O)CP(=O)(O)O)C(=O)O.[NH-][C@@H]1CCCC[C@@H]1[NH-].[Pt]`, the “activity, negative = inhibition” value was -3.72% [at 11.4 µM] (inactive).
In the case of `Nc1c(S(=O)(=O)c2ccccc2)c2nc3ccccc3nc2n1Cc1ccco1`, the AC50 is reported as 3.98 µM (active).
`O=C(Nc1cccc(F)c1)N1CCCC2(CCN(C(=O)c3cnccn3)CC2)C1` was tested, and the AC50 was 12.6 µM (active).
For `CC(C)CN=C(N)N=C(N)N`, the activity, negative = inhibition was -1.21% [at 11.4 µM] (inactive).
With `CN(Cc1ccco1)c1cc(-c2cccc(NS(C)(=O)=O)c2)ncn1` the AC50 was 15.8 µM (active).
In the case of `O=C(O)Cc1cccnc1`, the activity, negative = inhibition is reported as -12.2% [at 11.4 µM] (inactive).
With `Cn1c(=O)c(-c2cc(F)cc(F)c2)nc2cnc(N3CCOCC3)nc21` the “activity, negative = inhibition” value was 17.1% (inactive).
With `COc1ccc(C(=O)c2c[nH]c(C(=O)NCc3cccs3)c2)cc1` the “activity, negative = inhibition” value was -17.8% (inactive).
In the case of `CCOCCCNC(=O)CCS(=O)(=O)Cc1ccc(C)cc1`, the “activity, negative = inhibition” value is reported as -15.2% (inactive).
In the case of `Cc1cccc(-c2n[nH]c([N+](=O)[O-])n2)c1`, the activity, negative = inhibition is reported as -5.58% [at 2.29 µM] (inactive).
`CNc1nc(-c2ccccc2Cl)nc2ccccc12` was tested, and the AC50 was 25.1 µM (active).
For `O=c1ccc(Oc2nc(N3CCOCC3)nc(N3CCOCC3)n2)n[nH]1`, the AC50 was “inactive”.
`Cc1cc(=O)oc2cc(O)c(CN(C)CC(=O)O)cc12` was tested, and the activity, negative = inhibition was -2.73% [at 11.4 µM] (inactive).
With `O=c1oc2cc(N=Cc3ccc4c(c3)OCO4)ccc2c2ccccc12` the AC50 was 3.98 µM (active).
With `COc1ncc2ncc(=O)n(C)c2n1` the “activity, negative = inhibition” value was -13% (inactive).
In the case of `COc1cc(COc2cc(N)c(Cl)cc2C(=O)CCC2CCN(CCNS(C)(=O)=O)CC2)cc(OC)c1`, the AC50 is reported as 2 µM (active).
In the case of `COC(=O)C/C=C\[C@H](C)[C@@H](OC)c1ccccc1Br`, the activity, negative = inhibition is reported as -22.3% [at 11.4 µM] (inactive).
For `O=C(CSCc1ccccc1)Nc1ccc(S(=O)(=O)N2CCOCC2)cc1`, the activity, negative = inhibition was -15.3% [at 11.4 µM] (inactive).
`O=C(N/N=C/c1ccc2cccc(OCc3ccccc3)c2n1)c1ccc(Br)cc1` was tested, and the activity, negative = inhibition was -19% [at 2.29 µM] (inactive).
`O=C(/C=C/c1cccc(Cl)c1)Nc1ccncc1` was tested, and the AC50 was 0.178 µM (active).
`O=C(NC1CCCC1)C(c1ccc(F)cc1)N(Cc1ccc(F)cc1)C(=O)c1ccn[nH]1` (configuration not stated) was tested, and the activity, negative = inhibition was -28.2% [at 2.29 µM] (inactive).
In the case of `CCCCCn1c(=O)c(C(=O)c2ccccc2)nc2ccccc21`, the activity, negative = inhibition is reported as -5.99% [at 2.29 µM] (inactive).
With `Cc1ccc(NC(=O)c2cc(NC(=O)CCCC(=O)O)ccc2Cl)cc1Cl` the “activity, negative = inhibition” value was -16.3% (inactive).
For `COc1ccc(-c2cc(C(F)(F)F)nc(NC3CCCC3)n2)cc1OC`, the AC50 was 25.1 µM (active).
`O=C(NCc1ccccc1Cl)C1CCN(S(=O)(=O)N2CCC3(CC2)OCCO3)CC1` was tested, and the AC50 was 14.1 µM (active).
